S aureus helic: S. aureus DNA helicase inhibition. purified S. aureus helicase, fluorescence unwinding assay. inhibition, % (no concentration beside the values). actives 0.05% (n = 120,000). AID 485395; in the data active means inhibition above about 25%, passing the limit was not always enough
Sa growth 42C: S. aureus growth inhibition | S. aureus RN4220 growth, OD600, 20 h, 42 °C; stronger effect = lower value | relative growth, % (concentration not given with the values) | actives 0.53% (n = 170,000);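 active means relative growth at most 50% at the other temperature and 20+ points below 30 °C, or under 10% at both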
Of the large screens only hits and unclear results are named; the others gave an inactive call. This is one part of a sample in which hits are shown more often than they occur.

CCN(CC)S(=O)(=O)c1ccc(C(=O)Nc2ncn(Cc3ccccc3)n2)cc1	none
CNC(=O)Sc1ccccc1Cl	Sa growth 42C -0.6 (no result: S aureus helic)
FC(F)(F)c1cc(NC(=S)NC2CCCCC2)cc(C(F)(F)F)c1	Sa growth 42C 7.4 (no result: S aureus helic)
CC1Cc2ccccc2N1C(=O)Nc1ccc(Cl)c(Cl)c1 (stereo not drawn)	none
O=C(COc1ccc(F)cc1)Nc1ccccc1OCc1cc(=O)n2ccccc2n1	none (no result: S aureus helic)
CCc1nnc(SCc2cccc(F)c2)c2cc3sc(C)cc3n12	none (no result: S aureus helic)
CC(C)CCNC(=O)N1CCN(S(=O)(=O)c2ccc3c(ccn3C)c2)CC1	none (no result: S aureus helic)
COc1ccc(C(=O)NCC(c2ccc3c(c2)OCO3)N2CCN(C)CC2)cc1 (stereo not drawn)	none (no result: S aureus helic)
C[C@H]1O[C@@H](n2cc(F)c(=O)[nH]c2=O)[C@H](O)[C@@H]1O	Sa growth 42C 1.1 (no result: S aureus helic)
Cc1ccc2oc(=O)c3cc(C(=O)NCCN4CCCCC4C)sc3c2c1 (stereo not drawn)	S aureus helic 46
CCS(=O)(=O)c1ncc(Cl)c(C(=O)N2CCN(c3cccc(Cl)c3)CC2)n1	Sa growth 42C 7.0 (no result: S aureus helic)
CCN1CCN(C(c2cccs2)C(C)NS(C)(=O)=O)CC1 (stereo not drawn)	none (no result: Sa growth 42C)
CN(C)c1cc(NC(=O)Nc2ccccc2)c2ccccc2n1	Sa growth 42C 0.0
COc1cc2ccc3c(CCN(C)C)cc(OC)c(OC)c3c2cc1OC	none
COC(=O)c1cc(NC(=O)C2CCCN(S(=O)(=O)N3CCC(C)CC3)C2)cc(C(=O)OC)c1 (stereo not drawn)	none
CCn1cc(C(=O)N2CCCC2)c(=O)c2cc(S(=O)(=O)N(C)C)ccc21	none
Cc1ccc(-c2cc(C(F)F)nc(S(C)(=O)=O)n2)cc1	Sa growth 42C 36
COc1ccc(NC(=O)C2Cc3ccccc3CN2S(=O)(=O)c2ccccc2)cc1OC (stereo not drawn)	none (no result: S aureus helic)
N=C1S/C(=C/c2ccccc2)C(=O)N1c1nonc1N	none
CCS(=O)(=O)c1ncc(Cl)c(C(=O)Nc2ccc(S(=O)(=O)N(C)c3ccccc3)cc2)n1	none (no result: S aureus helic)
Cc1sc2nc(CC#N)[nH]c(=O)c2c1C	none
CC(C)S(=O)(=O)c1oc(-c2cccs2)nc1S(=O)(=O)c1ccc(F)cc1	none (no result: S aureus helic)
CC(=O)Nc1nnc(-c2cccs2)o1	none (no result: Sa growth 42C)

Assay outcomes (PubChem BioAssay)
